ChEMBL document CHEMBL1201862, “PubChem BioAssay data set” (2004)
In all, about 400,000 compounds went through this assay and about 2,100 (0.53%) were called active. Roughly 14% stayed inconclusive and do not appear here. No rule for the calls is given here. Only a selection was taken, and actives are over-represented in it overall.

Target: Ataxin-2 (Homo sapiens) (UniProt Q99700)
Test: qHTS for Inhibitors of ATXN expression.
Type: functional

Sequence of Ataxin-2 (Homo sapiens) (Q99700 whole entry): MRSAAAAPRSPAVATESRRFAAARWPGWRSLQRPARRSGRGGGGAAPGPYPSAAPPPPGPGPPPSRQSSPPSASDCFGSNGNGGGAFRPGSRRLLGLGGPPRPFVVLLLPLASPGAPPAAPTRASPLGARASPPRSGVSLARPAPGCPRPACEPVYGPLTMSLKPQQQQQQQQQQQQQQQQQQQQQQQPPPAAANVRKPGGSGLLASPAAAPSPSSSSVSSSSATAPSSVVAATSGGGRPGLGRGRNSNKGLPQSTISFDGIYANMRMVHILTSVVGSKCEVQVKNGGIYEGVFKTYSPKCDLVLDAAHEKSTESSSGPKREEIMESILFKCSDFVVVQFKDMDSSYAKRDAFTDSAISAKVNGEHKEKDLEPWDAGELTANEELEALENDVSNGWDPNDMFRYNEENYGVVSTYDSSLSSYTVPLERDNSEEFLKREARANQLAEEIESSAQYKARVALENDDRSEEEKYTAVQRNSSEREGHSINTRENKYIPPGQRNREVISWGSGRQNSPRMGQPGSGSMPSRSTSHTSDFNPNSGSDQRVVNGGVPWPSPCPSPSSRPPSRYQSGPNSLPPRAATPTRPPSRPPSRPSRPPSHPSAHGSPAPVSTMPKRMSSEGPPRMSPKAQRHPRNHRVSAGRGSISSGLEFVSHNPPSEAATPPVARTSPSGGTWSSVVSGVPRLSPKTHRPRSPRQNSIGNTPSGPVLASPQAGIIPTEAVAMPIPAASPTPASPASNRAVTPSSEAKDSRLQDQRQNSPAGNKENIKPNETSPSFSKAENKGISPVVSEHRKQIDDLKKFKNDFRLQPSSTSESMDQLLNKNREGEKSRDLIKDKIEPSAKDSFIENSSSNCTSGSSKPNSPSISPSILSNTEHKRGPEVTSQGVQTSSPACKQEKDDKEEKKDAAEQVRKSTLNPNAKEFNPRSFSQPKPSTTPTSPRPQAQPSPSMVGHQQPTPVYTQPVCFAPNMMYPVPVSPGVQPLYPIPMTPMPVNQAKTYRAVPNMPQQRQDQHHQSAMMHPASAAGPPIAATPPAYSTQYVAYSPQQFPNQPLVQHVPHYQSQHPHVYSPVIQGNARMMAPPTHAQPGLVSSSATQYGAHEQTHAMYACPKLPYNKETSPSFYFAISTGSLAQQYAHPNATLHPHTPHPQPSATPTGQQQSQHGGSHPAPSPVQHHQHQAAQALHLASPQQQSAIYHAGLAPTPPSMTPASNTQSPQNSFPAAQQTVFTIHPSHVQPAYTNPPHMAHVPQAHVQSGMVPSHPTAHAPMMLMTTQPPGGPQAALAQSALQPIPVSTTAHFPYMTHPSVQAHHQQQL

Row | SMILES | Potency
1 | CC(=O)c1ccc2cccc3c2c1NC(C)=N3 | inactive
2 | O=C(NCCc1ccccc1)C(=O)NCC1OCCN1S(=O)(=O)c1ccc(Br)cc1 (centres undefined) | inactive
3 | C/C(CC1CC2=C(CC1(C)C)C(C)(C)CCC2)=N\NC(N)=S (centres undefined) | 35.5 µM (active)
4 | Cc1ccc2[nH]c(CSc3nc(C)cc(C)c3C#N)nc2c1 | inactive
5 | COc1cccc(CNC(=O)c2cc(S(=O)(=O)N3CCCC3)cn2C)c1 | inactive
6 | COc1ccc(/C=C2\SC(=S)N(CC(=O)NNC(=O)c3ccncc3)C2=O)cc1 | inactive
7 | CC(=O)Oc1ccc2cc(-c3cccnc3)c(=O)oc2c1 | inactive
8 | Cc1cc2n(n1)C(c1ccccc1)CC(c1ccc(Br)cc1)=N2 (centres undefined) | inactive
9 | CC(c1ccccc1)N(C)C(=O)CN1CCN(S(=O)(=O)c2ccc3c(c2)OCCCO3)CC1 (centres undefined) | inactive
10 | Cc1ccc(S(=O)(=O)CCC(=O)OCC(=O)NC(C)c2ccccc2)cc1 (centres undefined) | inactive
11 | CCOc1ccc2nc(N3CCOCC3)nc(C)c2c1 | inactive
12 | COc1ccc(-c2nc(CSCC(=O)N3CCN(c4ccccc4F)CC3)c(C)o2)cc1 | 31.6 µM (active)
13 | O=C(O)c1cc2c(ncc3c(=O)n(-c4ccccc4)[nH]c32)s1 | inactive
14 | CCN1C(=O)[C@@H]2Cc3c([nH]c4ccccc34)C(c3ccc(OC)cc3)N2C1=S (some centres undefined) | inactive
15 | CN1CCC(N(C)C(=O)c2sc3cc(F)ccc3c2Cl)CC1 | inactive
16 | Cc1cc(F)ccc1NC(=O)c1sc2nc(-c3cccs3)ccc2c1N | inactive
17 | O=S(=O)(c1ccc(Cl)c(C(F)(F)F)c1)N1CCN(c2ccccn2)CC1 | inactive
18 | Oc1ncnc2sc3c(c12)CN(Cc1ccccc1)CC3 | inactive
19 | Cc1ccc(S(=O)(=O)c2ccc([N+](=O)[O-])cn2)cc1 | 39.8 µM (active)
20 | O=S(=O)(Nc1nc2n(n1)C(c1ccc(F)cc1)C=C(c1ccccc1)N2)c1ccc(Cl)cc1 (centres undefined) | inactive
21 | Cc1cc(C)c2c(CC(=O)O)c(C)[nH]c2c1 | inactive
22 | O=C(COC(=O)c1ccc2[nH]c3c(c2c1)CCCC3)NC1CCS(=O)(=O)C1 (centres undefined) | inactive
23 | Cc1c2ccccc2nc2c(F)c(NC(C)C)c(F)c(F)c12 | inactive
24 | CC(C)c1ccc(S(=O)(=O)N2CCN(C(=O)C3CCCC3)CC2)cc1 | inactive
25 | Nc1[nH]c(C(=O)c2ccccc2)c(-c2ccc(Cl)c(F)c2)c1C(=O)NCCc1c[nH]c2ccccc12 | 35.5 µM (active)

Row | SMILES | Potency
26 | N#C/C(=C/c1cccn1-c1cccc(C(=O)O)c1)c1ccc(F)cc1 | inactive
27 | CCOc1ccc(C2=CC(c3ccccc3)n3ncnc3N2)cc1 (centres undefined) | inactive
28 | C/C(=N\NC(=O)C1COc2ccccc2O1)c1ccc(N2CCOCC2)cc1 (centres undefined) | inactive
29 | N=c1n(Cc2ccc(Cl)cc2)c2ccccc2n1CC(O)COc1ccccc1 (centres undefined) | 35.5 µM (active)
30 | CCCCCc1cc(=O)oc2c(C(CCN3CCCC(C)C3)c3ccc4c(c3)OCO4)c(OC)cc(OC)c12 (centres undefined) | 35.5 µM (active)
31 | COc1cccc(C2C=C(c3ccc(Br)s3)Nc3ncnn32)c1OC (centres undefined) | inactive
32 | O=C(c1cc(Br)c(Br)s1)N1CCc2ccccc2C1 | inactive
33 | COc1ccccc1-c1sc2ccccc2c1-c1ccc(OCCN2CCCCC2)cc1 | 35.5 µM (active)
34 | Cc1cc(=O)oc2cc(OC(=O)c3ccco3)ccc12 | inactive
35 | COc1c(Br)cc(/C=N/n2c(S)nnc2-c2ccccc2)c(O)c1Br | inactive
36 | CC(C)(C)NC(=O)CSc1nnc(NC(=O)CCc2ccccc2)s1 | inactive
37 | Nc1c(C(=O)N/N=C/c2cccnc2)oc2nc(-c3ccccc3)cc(-c3ccco3)c12 | inactive
38 | COc1cc(C2CC(c3cccnc3)=NN2c2ccc(F)cc2)cc(OC)c1OC (centres undefined) | inactive
39 | CCc1c(C)c2cc(Cl)c(O)c(CN3CCCC3)c2oc1=O | inactive
40 | O=C1c2cccc3c(N4CCCCC4)ccc(c23)C(=O)N1c1ccccc1O | inactive
41 | O=C(Cc1nc2ccccc2[nH]1)c1ccc(Cl)cc1 | inactive
42 | C[C@@H]1C(c2cccc(Cl)c2)=NN(c2ccc(Br)cc2)[C@H]1C(=O)N1CCOC1=O | inactive
43 | COc1ccc(/N=c2\oc3ccc(OC)cc3cc2-c2nc3ccccc3[nH]2)cc1 | 31.6 µM (active)
44 | Oc1cc(CSc2ccc(Cl)cc2)nc(-c2ccccn2)n1 | 1.41 µM (active)
45 | CCOC(=O)c1c(O)cc(C)nc1O | inactive
46 | CCOC(=O)c1c(NC(=O)c2ccco2)n(C2CCCCC2)c2nc3ccccc3nc12 | inactive
47 | N#Cc1c(-c2ccccc2)cc(C2CC2)nc1SCC(=O)c1cccs1 | inactive
48 | COc1ccc(-c2nc(CCl)cs2)cc1OC | inactive
49 | COc1ccc(-c2nnc(C3CCN(S(=O)(=O)c4ccccc4)CC3)o2)cc1 | 26.7 µM (active)
50 | Cc1cc2oc(=O)cc(Cn3ncc(Cl)c(Cl)c3=O)c2cc1Cl | 39.8 µM (active)

Row | SMILES | Potency
51 | COc1ccc(/C=C2/SC(=S)N(CCCC(=O)N3CCN(C)CC3)C2=O)cc1 | 17.8 µM (active)
52 | CCOC(=O)C1(CCOc2ccccc2)CCN(Cc2ccc(C#CCCO)cc2)CC1 | inactive
53 | O=C(Nc1ccc(Cl)cn1)c1ccccc1SCc1ccccc1 | inactive
54 | CN(C)S(=O)(=O)c1ccc2[nH]cc(/C=C/c3nc4ccccc4c(=O)n3-c3ccccc3)c2c1 | inactive
55 | CCCCCCSc1ccc(-c2nc3cnccn3c2NCCCC)cc1 | inactive
56 | CC(=O)C1=CCC(c2ccc(Br)cc2)N(S(=O)(=O)c2ccc(C)cc2)C1 (centres undefined) | 20 µM (active)
57 | COc1ccc(NC2=C(C(C)=O)C(c3ccc(OC)cc3)C(C(C)=O)C(C)(O)C2)cc1 (centres undefined) | inactive
58 | c1ccc2c(Nc3ccc(N4CCOCC4)cc3)nc(N3CCOCC3)nc2c1 | inactive
59 | COc1ccc(O)c(/C=N/NC(=O)CCC(=O)Nc2ccc(F)cc2)c1 | inactive
60 | COc1cccc(-c2[nH]c(C(=O)NCC3CCCO3)cc3c4ccccc4nc2-3)c1 (centres undefined) | 17.8 µM (active)
61 | CN(Cc1ccccc1)C(=O)c1ccc(S(=O)(=O)N(C)c2ccccc2)cc1 | inactive
62 | CCOC(=O)c1cnc(-c2ccccc2O)nc1Cl | inactive
63 | CCCOc1ccccc1C1C(C(=O)OC)=CN(C(C)C)C=C1C(=O)OC | inactive
64 | O=C(Nc1ccccc1)c1nsnc1C(=O)Nc1ccccc1 | inactive
65 | Cc1cccc(C2=NN(c3ccc(Br)cc3)[C@@H](C(=O)N3CCOC3=O)[C@@H]2c2ccccc2)c1 | inactive
66 | COCCCn1c(=O)/c(=C/c2ccccc2OC(C)C)s/c1=C(\C#N)C(=O)Nc1ccc(C(=O)O)cc1 | inactive
67 | CCOc1ccccc1CNC(=O)C1CCN(c2nnc(C)c3c(C)n(-c4ccc(C)cc4)nc23)CC1 | 35.5 µM (active)
68 | O=C(CN1CCN(Cc2ccc(F)cc2)CC1)Nc1nc2ccccc2s1 | inactive
69 | Oc1c(Cl)cc(Cl)cc1/C=N/c1nc(-c2ccc(Cl)cc2)cs1 | inactive
70 | O=c1c(O)c(-c2ccccc2)oc2ccccc12 | inactive
71 | O=Cc1cn(CC(=O)N2CCc3ccccc32)c2ccccc12 | inactive
72 | Cc1c(O)ccc2c(-c3ccccc3)cc(=O)oc12 | inactive
73 | CCOc1cc(C(c2c(C)[nH]n(-c3ccccc3)c2=O)c2c(C)[nH]n(-c3ccccc3)c2=O)ccc1O | 28.2 µM (active)
74 | Cc1cccc2c1-c1sc(C(=O)Nc3nccs3)cc1CO2 | inactive
75 | O=C(Nc1ncccn1)c1cccc(Cl)c1 | inactive

Row | SMILES | Potency
76 | COc1ccc(N(Cc2cc(O)nc3ccccc23)C(=O)CCl)cc1 | 39.8 µM (active)
77 | CCOC(=O)C1CCCN(Cc2ccc(OCc3ccccc3)c(OC)c2)C1 (centres undefined) | inactive
78 | Cc1ccccc1/C=C/c1cccc[n+]1C | inactive
79 | CCOC(=O)C(C(=O)c1ccccc1)C(c1ccccc1)c1nccc2ccccc12 (centres undefined) | inactive
80 | Cc1cc(C)n2nc(SCC(=O)Nc3ccc(F)c(F)c3F)nc2n1 | inactive
81 | CC(C)OCCCNC(=O)NC(=O)c1ccc(Cl)cc1 | inactive
82 | Cc1cccc(N2C(=O)/C(=C\Nc3cc(O)ccc3C)c3ccccc3C2=O)n1 | inactive
83 | N=c1c(S(=O)(=O)c2ccc(Br)cc2)cc2c(=O)n3ccccc3nc2n1Cc1ccco1 | inactive
84 | COC(=O)CCCC(=O)NC1CCCc2c1cnn2-c1ccc(F)cc1F (centres undefined) | inactive
85 | CCCCCCNC(=O)O[C@H]1Cn2c(=O)n(CCCCCC)c(=O)n2[C@@H]2CN(S(=O)(=O)c3ccc(C)cc3)C[C@]12O | 25.1 µM (active)
86 | COc1ccc(-c2cc(C(=O)Oc3ccccc3)c3cc(C)ccc3n2)cc1 | 35.5 µM (active)
87 | Oc1cc(NC2CCCCC2)nc(O)n1 | inactive
88 | O=C(CCCCCn1c(=S)[nH]c2ccc(N3CCOCC3)cc2c1=O)NCCc1ccccc1 | inactive
89 | O=C(Cc1cccs1)N1CCN=C1SCc1ccccc1Cl | inactive
90 | CCCCOCCCNC(=O)C[C@@H]1C[C@@]2(C(=O)OC)CCCCC=C2N(CCC2=CCCCC2)C1=O | 35.5 µM (active)
91 | O=C(COC(=O)c1cccc([N+](=O)[O-])c1)NNC(=O)c1cccs1 | inactive
92 | CN1CCN(c2nc3ccccn3c(=O)c2C=C(C#N)C#N)CC1 | inactive
93 | Cn1c(=O)c2c(nc(Oc3cccc(Br)c3)n2C)n(C)c1=O | inactive
94 | CN(C)CCNc1ncnc2c1sc1nc(-c3ccccc3)c3c(c12)CCCC3 | 25.1 µM (active)
95 | CCc1ccc(CNCc2c(C(=O)O)n(Cc3ccc(C)cc3)c3cc(C)ccc23)cc1 | 31.6 µM (active)
96 | CCOC(=O)c1c(CC(C)C)csc1NC=C1C(=O)CCCC1=O | 39.8 µM (active)
97 | CCN(CC)c1cc(C)c2cc(NC(=O)c3cccc(F)c3)ccc2n1 | 39.8 µM (active)
98 | FC(F)(F)c1cnc(C(c2ccccn2)c2nc[nH]n2)c(Cl)c1 (centres undefined) | inactive
99 | O=C(NCCc1cccc(Cl)c1)c1ccc(OC2CCN(Cc3ccccn3)CC2)cc1 | 35.5 µM (active)
